Bioassay records (PubChem BioAssay)
In the library only some 6.2% were active in any assay of this set; here they are far more common.
Marburg entry inh: Marburg virus entry inhibition; Marburg virus pseudotyped entry inhibition, cell reporter; Potency, µM (highest dose often 37.8 µM), usual class: inhibitors; 1.8% of 300,000 active; AID 540276; calls by dose curve; tested in HEK293 cells
FMDV inh: antivirals against foot and mouth disease virus; 1.2% of 410,000 active; AID 1159524; FMDV antiviral cell-based qHTS; Potency, µM (doses to about 57.9 µM), actives largely listed as inhibitors; calls by dose curve; tested in HEK293T cells; note: read-out not given here; nearly all actives have a fitted effect of over 45% in size
Lassa entry inh: inhibitors of Lassa virus binding or cell entry; Potency, µM (top dose mostly 37.9 µM), hits mostly inhibitors; Lassa virus pseudotype entry inhibition, cell reporter; 1.2% of 300,000 active; calls by dose curve; tested in HEK293 cells; note: nearly all actives have a fitted effect of over 50% in size
HCMV antiviral: human cytomegalovirus inhibition | HFF cells, HCMV-luciferase reporter, 72 h; active compounds read low | activity change, negative = inhibition, % at 57.5 µM | 4.5% of 410,000 active | AID 1259415; in the data active = activity change below about -60%; inconclusive = no clear call, values can overlap the other calls; inactive = above about -39%
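Compounds were evaluated in HFFs infected with an HCMV luciferase reporter virus (MOI 1 PFU/cell). Luciferase in lysates collected 72 h post infection served as the replication measure.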
Of the large screens only hits and unclear results are named; the others gave an inactive call.

CCOC(=O)C1=CN(CCC=C(C)C)C(=O)NC1c1ccccc1 (stereo not given)	Lassa entry inh inconclusive (no result: FMDV inh, HCMV antiviral)
c1ccc(C(O[C@H]2CCCN(CCc3ccc4c(c3)OCO4)C2)c2ccccc2)cc1	none (no result: Marburg entry inh, Lassa entry inh, HCMV antiviral)
CCC1CCc2c(sc3nc(SCC(=O)NCc4ccco4)n(-c4ccccc4)c(=O)c23)C1 (stereo not given)	Marburg entry inh inconclusive, HCMV antiviral -75
Cc1cc2oc(C(=O)Nc3nc(-c4ccccc4)ns3)c(C)c2cc1Cl	none
CC/C=C/CC(=O)N[C@@H](c1ccccc1)[C@@H](O)C(=O)O[C@H]1C[C@@]2(O)[C@@H](OC(=O)c3ccccc3)C3[C@](C)(C(=O)[C@H](OC(C)=O)C(=C1C)C2(C)C)[C@@H](O)C[C@H]1OC[C@@]31OC(C)=O (stereo not given in full)	HCMV antiviral -91 (no result: Marburg entry inh, Lassa entry inh)
CC(C)(C)C(=O)Nc1ccc(N=Nc2ccccc2)cc1	Marburg entry inh inconclusive, FMDV inh 18µM, Lassa entry inh inconclusive, HCMV antiviral -62
CCN1C(=O)/C(=C/c2nc3ccccc3c(=O)n2-c2ccccc2)c2ccccc21	FMDV inh 25µM, Lassa entry inh inconclusive, HCMV antiviral -102
CCOC(=O)c1c(-c2ccccc2)csc1NC(=O)/C(C#N)=C/c1ccc(OC)c(OC)c1	none
Cc1cc(NC(=O)c2c(F)cccc2F)n(-c2nc3ccccc3[nH]2)n1	Marburg entry inh inconclusive, FMDV inh inconclusive, Lassa entry inh inconclusive, HCMV antiviral -89
CC(=O)OC1CC2C(C)(C)C(O)C=C[C@@]2(C)C2CC[C@@]3(C)C(c4ccoc4)OC(=O)C4OC43[C@]12C (stereo not given in full)	none (no result: Marburg entry inh, Lassa entry inh, HCMV antiviral)
Cc1ccccc1NC(=S)N1CCCN(Cc2ccc(F)cc2)C1	none (no result: Marburg entry inh, Lassa entry inh)
COC(=O)c1ccc(COc2ccccc2/C=N/NS(=O)(=O)c2ccccc2)cc1	Marburg entry inh 13µM, HCMV antiviral -86
CCCc1[nH]nc2c1C(c1ccccc1OC)C(C#N)=C(N)O2 (stereo not given)	FMDV inh 28µM
COc1cccc(-c2cc(N3CCN(C(=O)c4ccoc4)CC3)n3nc(-c4cccc(Cl)c4)cc3n2)c1	HCMV antiviral -94 (no result: Marburg entry inh, Lassa entry inh)
CCOC(=O)c1c(C)[nH]c(C(=O)NNC(=O)c2ccccc2F)c1C	Lassa entry inh inconclusive
COc1ccccc1N(CC(=O)NCc1ccco1)S(C)(=O)=O	Marburg entry inh inconclusive
COc1ccc(C(c2c(C)[nH]n(C(N)=S)c2=O)C(C#N)C#N)cc1 (stereo not given)	FMDV inh 25µM
CCN(CC)S(=O)(=O)c1cc(C(=O)Nc2cc(C)on2)ccc1Cl	HCMV antiviral -64
C/C(=C\CNc1ncnc2nc[nH]c12)CO	none (no result: Marburg entry inh, Lassa entry inh)
CCN(CC)CCNC(=O)c1ccc(Cn2c(=O)c3cccn3c3cccnc32)cc1	none (no result: Marburg entry inh)
Cc1cc(C(=O)COC(=O)c2ccccc2O)c(C)n1CC1CCCO1 (stereo not given)	FMDV inh 35µM, HCMV antiviral -73 (no result: Marburg entry inh, Lassa entry inh)
CCCc1ccc(-c2ccc(C(=O)O)cc2)nc1	Marburg entry inh inconclusive, Lassa entry inh 11.6µM (no result: FMDV inh)
Cc1cccc(NC(=O)CN2C(=O)COc3ccc(S(=O)(=O)Nc4ccccc4)cc32)c1C	none (no result: Marburg entry inh)
COc1ccc(Cl)cc1NC(=S)N(CCCN1CCOCC1)Cc1cn(C)c2ccccc12	Marburg entry inh inconclusive, HCMV antiviral -71.3
COC(=O)CC(NC1CCN(c2nc(C)c3cc4c(cc3n2)CCC4)CC1)C(=O)OC (stereo not given)	none (no result: Marburg entry inh, Lassa entry inh, HCMV antiviral)
O=C(NCCc1ccc(Cl)cc1)c1ccc2nc(Cc3ccccc3)oc2c1	Lassa entry inh inconclusive (no result: Marburg entry inh)
C=CCn1c(=O)[nH]c2cc(C(=O)N3CCN(c4cccc(Cl)c4)CC3)ccc2c1=O	Marburg entry inh inconclusive, FMDV inh 28µM
N#CCSc1nc(-c2ccccc2)cs1	HCMV antiviral -63
COCCn1c(C)cc(C(=O)CSc2nc(C)nc3sc4c(c23)CCC4)c1C	Marburg entry inh 3.7µM, Lassa entry inh 10µM, HCMV antiviral -80
CCC(C)n1c(=N)c(C(=O)NCc2ccccc2)cc2c(=O)n3cc(C)ccc3nc21 (stereo not given)	HCMV antiviral -73
CCC(C)S(=O)(=O)c1oc(-c2ccc(F)cc2)nc1S(=O)(=O)c1ccc(F)cc1 (stereo not given)	Marburg entry inh inconclusive, FMDV inh inconclusive, Lassa entry inh inconclusive, HCMV antiviral -100
Cc1ccc(CN2CCSc3ccc(C(=O)N4CCOCC4)cc32)cc1	none (no result: Marburg entry inh, Lassa entry inh, HCMV antiviral)
COc1ccc(-c2cnc3c(NC(C)=O)cc(-c4cccc(C(=O)N(C)C)c4)cn23)cc1OC	none (no result: Marburg entry inh, Lassa entry inh)
Cc1ccc(S(=O)(=O)N(CC(=O)N2CCC(C)CC2)Cc2ccccc2F)cc1	Marburg entry inh inconclusive, Lassa entry inh inconclusive, HCMV antiviral -62.6
C[C@@H]1CN(Cc2ccc3c(c2)CN(C(=O)CN2CCOc4ccccc4C2)CCO3)C[C@H](C)O1	none (no result: Marburg entry inh, Lassa entry inh, HCMV antiviral)
CC(C)Cn1c(N)c(C(=O)CSc2nc3ncc(Cl)cc3[nH]2)c(=O)n(C)c1=O	Marburg entry inh inconclusive, FMDV inh 16µM, Lassa entry inh inconclusive
COC(=O)C1CCN(Cc2ccc3c(c2)CN(C(=O)c2ccc4nc(C)c(C)nc4c2)CCO3)CC1	none (no result: Marburg entry inh, Lassa entry inh, HCMV antiviral)
